Bioassay records: PubChem BioAssay, National Center for Advancing Translational Sciences (NCATS)
A549 tox-1 – kills or reduces viability of A549 cells in Nrf2 counter-screen | A549 ARE-Fluc cells, CellTiter-Fluor viability, 18-24 h | Potency, µM (doses to about 46 µM), for inactives: at the top dose activity change, negative = cytotoxicity, hits mostly inhibitors | hit rate 0.16% among 390,000; also: potency is read from the fitted curve at half-maximal effect; % is scaled to controls: 0 for no effect and ±100 for the full control effect
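A549 ARE_Fluc cells in 5% FBS OPTI-MEM were exposed to compounds in concentration-response for 18-24 h at 37 deg C. Viability was read by CellTiter-Fluor fluorescence (Ex 405/Em 525) after 30 min, before the luciferase read.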
mIDH1 inhibitor – blocks human mutant IDH1 R132H enzyme. IDH1-R132H enzyme, NADPH consumption, diaphorase/resazurin fluorescence. Potency, µM (top dose mostly 76.6 µM), without a hit: top-dose activity change, negative = inhibition, usual class: inhibitors. hit rate 0.093% among 390,000; also: potency is read from the fitted curve at half-maximal effect; % is scaled to controls: 0 for no effect and ±100 for the full control effect; nearly all actives have a fitted effect of over 65% in size
Target sequence (O75874 whole entry R132H, stated change not applied): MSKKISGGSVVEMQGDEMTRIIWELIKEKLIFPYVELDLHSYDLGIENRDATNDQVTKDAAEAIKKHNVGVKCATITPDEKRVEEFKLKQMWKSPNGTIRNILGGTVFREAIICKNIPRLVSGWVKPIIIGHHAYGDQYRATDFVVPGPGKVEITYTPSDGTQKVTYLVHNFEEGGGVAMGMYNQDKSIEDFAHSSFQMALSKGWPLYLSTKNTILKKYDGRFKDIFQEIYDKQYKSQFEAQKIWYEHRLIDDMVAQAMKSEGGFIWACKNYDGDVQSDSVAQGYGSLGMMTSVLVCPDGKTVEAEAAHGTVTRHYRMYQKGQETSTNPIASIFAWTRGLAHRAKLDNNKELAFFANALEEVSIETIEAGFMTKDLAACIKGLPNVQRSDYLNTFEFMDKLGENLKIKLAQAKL
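IDH1-R132H (0.5 ug/mL) preincubated 30 min with compound, then NADPH (0.016 mM) and alpha-KG (2 mM) added; 80 min at RT, pH 7.5. Remaining NADPH coupled via diaphorase/resazurin to fluorescence (540/590 nm); concentration-response curves normalized to no-enzyme control.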
Nrf2 block – inhibitors of Nrf2 signaling | A549 ARE-Fluc reporter, luciferase luminescence, 18-24 h | Potency, µM (titrated, usually from 46 µM), without a hit: at the top dose activity change, negative = inhibition, usual class: inhibitors | hit rate 2.1% among 360,000 | AID 504444; also: potency is read from the fitted curve at half-maximal effect; % is scaled to controls: 0 for no effect and ±100 for the full control effect; nearly all actives have a fitted effect of over 60% in size
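Concentration-response testing used A549 ARE_Fluc cells at 5000 cells/well. Following an 18-24 h compound incubation, viability was read by fluorescence (Ex 405/Em 525) and luciferase output by luminescence.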
Apoferritin bind – candidate novel general anesthetic via apoferritin binding; Potency, µM (titrated, usually from 77.5 µM), for the others: at the highest dose activity change, negative = displacement, actives largely listed as inhibitors; hit rate 0.074% among 350,000; apoferritin/1-aminoanthracene competitive binding, fluorescence; P02791; also: potency is read from the fitted curve at half-maximal effect; % is scaled to controls: 0 for no effect and ±100 for the full control effect; nearly all actives have a fitted effect of over 20% in size
Target sequence (P02791 2-175 limits assumed): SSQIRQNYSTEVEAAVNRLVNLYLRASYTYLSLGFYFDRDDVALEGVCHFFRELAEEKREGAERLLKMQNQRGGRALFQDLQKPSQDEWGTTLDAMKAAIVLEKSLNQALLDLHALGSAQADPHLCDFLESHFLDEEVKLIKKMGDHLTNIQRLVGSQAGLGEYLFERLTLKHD
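Steps: apoferritin (10 uM) was premixed with half-saturated 1-AMA in PBS, compounds were pin-transferred, plates stood 10 min at room temperature, fluorescence was read at 380/535 nm, and curves were fitted with a Hill equation.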
Nrf2 ARE act – Nrf2 pathway activation; AREc32 ARE-luciferase reporter (MCF7-derived line), luminescence, 24 h; Potency, µM (titrated, usually from 46.1 µM), inactives show at the top dose activation, most hits filed as activators; hit rate 0.31% among 410,000; also: potency is read from the fitted curve at half-maximal effect; % of control where 0% means no effect; nearly all actives have a fitted effect of over 65% in size
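ARE activation measured as luciferase luminescence (Steady-Glo, 30 min RT) in AREc32_Fluc cells after 24 hr compound exposure at 37 deg C, 5% CO2; cells seeded overnight at 1000/well in OPTI-MEM, 5% FBS.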
Giardia kill – Giardia lamblia killing; Giardia lamblia trophozoite viability; activity change, % at 7.66 µM, hits read low; hit rate 0.15% among 340,000; in the data active = activity change below about -80%; inconclusive = between about -30% and that limit;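 also: parasites exposed to compound for two days anaerobically before the ATP read; % is scaled to controls: 0 for no effect and ±100 for the full control effect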
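Each well holds 100 Giardia trophozoites and compound. After two days (48 hrs) at 37 deg C in anaerobic conditions, ATP is quantified by luminescence.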
FLuc counter 3 – blocks purified firefly luciferase in Nrf2 counterscreen. shares compounds with Nrf2 block. purified firefly luciferase, luminescence inhibition. Potency, µM (titrated, usually from 57.5 µM), without a hit: at the top dose activity change, negative = inhibition, actives largely listed as inhibitors. hit rate 4% among 1,400; also: potency is read from the fitted curve at half-maximal effect; % is scaled to controls: 0 for no effect and ±100 for the full control effect; nearly all actives have a fitted effect of over 65% in size
A549 tox-2 – counter-screen for Nrf2 inhibitors: cytotoxicity in A549 ARE cells. shares compounds with Nrf2 block. Potency, µM (top dose mostly 46.1 µM), for the others: top-dose activity change, negative = cytotoxicity, hits mostly inhibitors. AID 720523. hit rate 2% among 1,400. A549 ARE-Fluc cells, cytotoxicity counterscreen;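 also: potency is read from the fitted curve at half-maximal effect; cells exposed to compounds for 18 to 24 hours; % is scaled to controls: 0 for no effect and ±100 for the full control effect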
Nrf2 ARE inh – reduces Nrf2 ARE reporter signal in A549 cells. hit rate 74% among 1,400. shares compounds with Nrf2 block. AID 720524. Potency, µM (titrated, usually from 46.1 µM), for the others: top-dose activity change, negative = inhibition, hits mostly inhibitors. A549 ARE-firefly luciferase reporter, luminescence; also: potency is read from the fitted curve at half-maximal effect; % is scaled to controls: 0 for no effect and ±100 for the full control effect; nearly all actives have a fitted effect of over 65% in size
Starred values were filed as active, the others as inactive; ? = inconclusive; . = no result shown; ! = not confirmed by another sample. An excerpt weighted towards active compounds, which were near 2.3% of everything screened. Unless noted, calls follow the shape of the dose curve; as a rule, active = well fitted curve in the direction sought with a large enough effect; inconclusive = small, poorly fitted or top-dose-only effect, or another doubt; inactive = no such curve, though single readings can be large; an effect the other way counts as inactive or inconclusive.

SMILES	A549 tox-1	mIDH1 inhibitor	Nrf2 block	Apoferritin bind	Nrf2 ARE act	Giardia kill	FLuc counter 3	A549 tox-2	Nrf2 ARE inh
CCC(C)C(NC(=O)CCC(=O)OCC(=O)[C@@]1(O)CCC2[C@@H]3CCC4=CC(=O)C=C[C@]4(C)C3[C@@H](O)C[C@@]21C)C(=O)O (stereo partly specified)	3.6%	1.5%	0.184µM*	-1.9%	-0.1%	11.5	3.2%	-4.0%	0.206µM*
Cc1cc(=O)n(CC(=O)N2CCN(c3ccccc3F)CC2)c2c1c(C)nn2C	-6.4%	33.4%	8.2µM*	-7.6%	0.5%	.	1.2%	-6.8%	?
O=C(Nc1ccc(Oc2ccccc2)cc1)c1cnc2n(c1=O)CCS2	-2.7%	-2.9%	?	-7.9%	-1.3%	10.2	-15.0%	-1.7%	2.31µM*
Cc1nnc2c3ccccc3nc(Nc3cccc(O)c3)n12	4.6%	-5.8%	?	-7.9%	?	.	.	.	.
O=c1c(O)c(-c2ccc(O[C@@H]3O[C@H](CO)[C@@H](O)[C@H](O)[C@H]3O)c(O)c2)oc2cc(O)cc(O)c12	.	.	.	-4.7%	.	.	.	.	.
N#Cc1nc(Nc2ccccc2)nc(NC2CCCC2)n1	-7.1%	.	-14.6%	-10.7%	.	.	.	.	.
COc1ccccc1NCc1cccn1-c1nnc(N2CCOCC2)s1	3.1%	25.0%	?	-2.9%	-0.4%	.	.	.	.
Cc1cc(C)nc(SCC(=O)Nc2ccnc3ccccc23)n1	?	3.1%	1.16µM*	-4.2%	2.7%	-4.6	-1.9%	-8.9%	-24.3%
Cc1ccc2c(c1)S/C(=C/c1ccc[n+](CCO)c1)N2C	-17.0%	-0.1%	1.16µM*	-16.8%	5.4%	13.9	1.7%	-20.5%	5.8µM*
COc1cc(NC(=O)CSc2nc(-c3ccco3)cc(C(F)(F)F)n2)cc(OC)c1OC	-14.2%	13.6%	9.2µM*	-6.0%	-0.1%	.	4.6%	-12.4%	?
CN(Cc1ccc(Cl)cc1)C(=O)c1ccc(S(=O)(=O)NCc2ccco2)cc1	-12.1%	1.8%	9.2µM*	.	-0.1%	-25.1	-0.1%	-0.3%	6.8%
Cc1cccc(NC(=O)C2(C)Cc3ccccc3C(=O)O2)c1 (stereo unspecified)	2.6%	3.8%	21.2%	?	0.0%	.	.	.	.
O=C(CCCN1C(=O)/C(=C/c2cccc(Br)c2)SC1=S)Nc1cccnc1	?	-5.1%	?	-21.9%	?	-6.3	.	.	.
CN(CCc1ccccc1)C(=O)c1ccc(NC(=O)Cc2ccc(NC(=O)C3CCCN(C(=O)CCc4ccccc4)C3)cc2)cc1 (stereo unspecified)	-10.8%	-5.0%	1.3µM*	.	0.4%	34.4	-3.3%	-9.4%	4.11µM*
CC[C@@H](C(=O)[C@@H](C)[C@@H](O)[C@H](C)CCc1ccc(C)c(O)c1C(=O)O)C1O[C@](CC)(C2CC[C@](O)(CC)[C@H](C)O2)C[C@@H]1C (stereo partly specified)	.	.	.	-3.7%	.	.	.	.	.
O=c1n(Cc2ccc(Cl)cc2)nc2n1-c1ccccc1OC2	-1.2%	-7.1%	2.3%	-5.6%	-0.1%	.	.	.	.
Cc1ccccc1SCC(=O)N1CCN(c2ccc(C(F)(F)F)cn2)CC1	-1.2%	5.2%	3.66µM*	4.2%	1.5%	14.1	-0.6%	-4.4%	?
COc1ccc(-c2nc(CSCC(=O)N3CCN(c4ccccc4)CC3)c(C)o2)cc1	?	1.7%	2.59µM*	70.9%	-0.6%	.	-17.3%	-22.3%	?
C[C@]12C=CC(=O)C=C1CC[C@@H]1C2[C@@H](O)C[C@@]2(C)C1CC[C@]2(O)C(=O)COC(=O)CCC(=O)O (stereo partly specified)	-2.4%	1.7%	0.13µM*	-11.0%	2.8%	-3.5	-3.1%	-0.3%	?
COc1cc(NC(=O)c2ccc(-c3nc(COc4ccccc4)c(C)o3)cc2)cc(OC)c1	-0.1%	8.7%	5.17µM*	8.6%	0.6%	.	-12.3%	-6.6%	8.2µM*
N#Cc1ccccc1NC(=O)COC(=O)c1cccs1	1.8%	-13.9%	?	.	21.4%	-23.6	.	.	.
Cc1ccc(C(=O)Nc2ccc(Br)c(C(F)(F)F)c2)cc1	.	18.2%	1.64µM*	-9.5%	2.3%	3.6	6.75µM*	-25.3%	.
O=C(Nc1cc(S(=O)(=O)N2CCCCC2)ccc1Cl)c1ccccc1NS(=O)(=O)c1ccc(F)cc1	?	-17.6%	3.66µM*	-2.2%	3.5%	-0.3	-26.0%	?	4.61µM*
Cc1ccc(F)cc1CNC(=O)c1cc(COc2ccc3ncccc3c2)on1	1.7%	-6.6%	?	?	2.1%	5.9	.	.	.
Cc1cc(C)n(S(=O)(=O)/C=C/c2ccccc2)n1	?	0.2%	9.2µM*	-16.1%	3.16µM*	27.3	1.9%	-15.3%	-8.1%
SMILES	A549 tox-1	mIDH1 inhibitor	Nrf2 block	Apoferritin bind	Nrf2 ARE act	Giardia kill	FLuc counter 3	A549 tox-2	Nrf2 ARE inh
COc1ccc(CN(C)Cc2nc(Cc3cccc(F)c3)no2)c2cccnc12	?	4.5%	3.26µM*	-12.1%	2.5%	-24.9	-0.3%	-6.6%	?
COc1cccc(CNC(=O)CCn2c(=O)c3cccn3c3cccnc32)c1	1.2%	-1.1%	1.16µM*!	-7.2%	?	5.1	-1.6%	-3.3%	6.8%
Cc1ccc(F)cc1NC(=O)N1CCN(c2ccnc3cc(Cl)ccc23)CC1	-16.9%	11.4%	9.2µM*	4.7%	-0.9%	19.6	-1.4%	-3.0%	9.2µM*
O=C(NCc1nnc(-c2cc3ccccc3[nH]2)o1)c1ccccc1	-2.0%	.	8.0%	.	.	.	.	.	.
Cc1c(C(=O)NCc2ccc(Cl)cc2)sc2nc3n(c(=O)c12)CCCCC3	1.0%	-2.5%	9.6%	202.9%	3.9%	.	.	.	.
O=C(CSc1nnc(-c2cccs2)o1)c1cccs1	0.1%	0.6%	?	-16.5%	6.2%	-4.2	.	.	.
COc1ccc(C(=O)n2cnnc2N)cc1	6.9%	-3.7%	?	-9.4%	-0.5%	-3.7	.	.	.
